# Experimental data published in PubChem BioAssay (EPA / NIEHS).
# Where “and” joins values, the source holds several entries; their conditions need not be identical. Equal entries are not always repeated. Results filed as inconclusive are left out. More than one record can exist for a structure, and the calls need not agree. Calls of active or inactive are those of the source. The calls were made as follows, unless noted: active = hit-call score of the fitted dose curve at least 0.9, where 1 is the maximum; inconclusive = response in the unintended direction; inactive = score below 0.9.
# Tests used:
# [1] = target: CCAAT/enhancer-binding protein beta (Homo sapiens) (UniProt P17676); test: ATG_C_EBP_CIS: Attagene CIS-FACTORIAL HepG2 Assay for human CCAAT/Enhancer Binding Protein (C/EBP) beta (AID 2282927; active = hit-call score of the fitted dose curve at least 0.9, where 1 is the maximum; inactive = score below 0.9); details: HepG2 Attagene cis-factorial transcription factor reporter; actives raise or lower the signal
# Sequence of CCAAT/enhancer-binding protein beta (Homo sapiens) (P17676 whole entry, looked up): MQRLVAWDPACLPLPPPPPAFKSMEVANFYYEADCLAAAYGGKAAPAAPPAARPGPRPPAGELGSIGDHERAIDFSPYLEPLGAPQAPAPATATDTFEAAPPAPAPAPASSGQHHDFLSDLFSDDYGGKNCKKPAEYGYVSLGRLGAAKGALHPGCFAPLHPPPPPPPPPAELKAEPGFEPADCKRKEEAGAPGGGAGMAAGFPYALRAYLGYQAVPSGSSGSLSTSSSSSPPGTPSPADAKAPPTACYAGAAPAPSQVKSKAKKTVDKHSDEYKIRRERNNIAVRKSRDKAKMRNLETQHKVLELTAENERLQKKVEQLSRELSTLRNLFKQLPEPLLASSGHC
# Outline: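 Changes in reporter mRNA, rather than exogenous chimeric receptor activity, reflect native C/EBP signalling in transfected HepG2 cells dosed for 24 h; transcripts are detected by RT-PCR and capillary electrophoresis.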
# [2] = ATG_CMV_CIS: Attagene CIS-FACTORIAL HepG2 Assay for human CMV (Internal Marker) (AID 2282928; active = hit-call score of the fitted dose curve at least 0.9, where 1 is the maximum; inactive = score below 0.9;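 also: endpoint acts as a background internal control marker rather than a target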); details: HepG2 CMV promoter reporter, transcription factor profiling; actives raise or lower the signal
# Outline: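 Fluorescence intensity of RT-PCR-derived reporter fragments, resolved by capillary electrophoresis, gives the signal. HepG2 liver cells bearing transfected cis-element reporters were treated 24 h; activity in either direction was fit relative to DMSO-treated controls.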
# [3] = ATG_AP_2_CIS: Attagene CIS-FACTORIAL HepG2 Assay for human Activator Protein 2 (AP-2) (AID 2282932; active = hit-call score of the fitted dose curve at least 0.9, where 1 is the maximum; inactive = score below 0.9); details: HepG2 AP-2 cis-reporter, Attagene transcription factor profiling; actives raise or lower the signal
# Outline: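 Endogenous transcription factor activity is reported through transfected multiplex reporter constructs in HepG2, after 24 h of compound exposure. Transcripts were quantified by RT-PCR and capillary electrophoresis of fluorescent fragments. Bidirectional fit against DMSO.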
# [4] = ATG_BRE_CIS: Attagene CIS-FACTORIAL HepG2 Assay for human Bone Morphogenetic Protein (BMP) Response Element (BRE) (AID 2282933; active = hit-call score of the fitted dose curve at least 0.9, where 1 is the maximum; inactive = score below 0.9); details: HepG2 BMP response element reporter, Attagene transcription factor profiling; actives raise or lower the signal
# Outline: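 Multiplexed cis-reporter assay, HepG2, 24 h exposure. mRNA from reporter units quantified via RT-PCR/CE; DMSO baseline; bidirectional curve fit.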
# [5] = target: Transcription factor E2F1 (Homo sapiens) (UniProt Q01094); test: ATG_E2F_CIS: Attagene CIS-FACTORIAL HepG2 Assay for human E2F Transcription Factor 1 (AID 2282935; active = hit-call score of the fitted dose curve at least 0.9, where 1 is the maximum; inactive = score below 0.9); details: HepG2 Attagene cis-reporter, E2F reporter RNA transcripts; actives raise or lower the signal
# Sequence of Transcription factor E2F1 (Homo sapiens) (Q01094 whole entry, looked up): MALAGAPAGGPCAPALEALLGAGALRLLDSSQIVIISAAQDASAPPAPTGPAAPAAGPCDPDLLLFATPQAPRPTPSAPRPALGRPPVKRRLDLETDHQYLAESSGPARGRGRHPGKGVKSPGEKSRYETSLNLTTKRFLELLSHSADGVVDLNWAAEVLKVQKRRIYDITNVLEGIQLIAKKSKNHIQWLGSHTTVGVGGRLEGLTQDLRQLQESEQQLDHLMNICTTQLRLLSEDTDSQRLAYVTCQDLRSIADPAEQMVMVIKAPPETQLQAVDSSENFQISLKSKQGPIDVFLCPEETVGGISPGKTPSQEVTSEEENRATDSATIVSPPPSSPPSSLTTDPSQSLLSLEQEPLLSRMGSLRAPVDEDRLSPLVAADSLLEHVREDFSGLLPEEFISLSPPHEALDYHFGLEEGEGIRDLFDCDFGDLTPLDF
# Outline: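 Gain or loss of reporter transcript, fitted against DMSO, reflects E2F1-driven transcription. Transiently transfected HepG2 dosed 24 h before RNA isolation. Quantified by fluorescent RT-PCR products separated by capillary electrophoresis.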
# [6] = ATG_E_Box_CIS: Attagene CIS-FACTORIAL HepG2 Assay for human Enhancer Box (E-box) (AID 2282936; active = hit-call score of the fitted dose curve at least 0.9, where 1 is the maximum; inactive = score below 0.9); details: HepG2 E-box cis-reporter transcription, actives raise or lower the signal
# Outline: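 E-box-driven reporter transcripts measured in transiently transfected HepG2 after 24 h exposure: RNA reverse-transcribed, PCR-amplified, fluorescently labelled, digested and resolved by capillary electrophoresis. Gain or loss relative to DMSO.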
# [7] = ATG_M_61_CIS: Attagene CIS-FACTORIAL HepG2 Assay for M61 Transcription Factor (Internal Marker) (AID 2282937; active = hit-call score of the fitted dose curve at least 0.9, where 1 is the maximum; inactive = score below 0.9); details: HepG2 Attagene CIS-FACTORIAL M61 internal marker reporter; actives raise or lower the signal
# Outline: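 HepG2 cells transiently transfected with cis-element-driven multiple reporter transcription units, dosed for 24 h. Reporter mRNA measured by RT-PCR, 6-FAM primer-extension labelling, HpaI digestion and capillary electrophoresis; bidirectional fit versus DMSO baseline.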
# [8] = ATG_EGR_CIS: Attagene CIS-FACTORIAL HepG2 Assay for human Early Growth Response 1 (EGR1) (AID 2282938; active = hit-call score of the fitted dose curve at least 0.9, where 1 is the maximum; inactive = score below 0.9); details: HepG2 Attagene CIS-FACTORIAL EGR reporter mRNA; actives raise or lower the signal
# Outline: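 HepG2 cells transiently transfected with cis-promoter-driven multiplexed reporter transcription units; reporter mRNA measured 24 h after compound dosing by RT-PCR, 6-FAM primer extension, HpaI digestion and capillary electrophoresis. Bidirectional fit versus DMSO baseline.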
# [9] = ATG_Ets_CIS: Attagene CIS-FACTORIAL HepG2 Assay for human Erythroblast Transformation Specific (ETS) (AID 2282941; active = hit-call score of the fitted dose curve at least 0.9, where 1 is the maximum; inactive = score below 0.9); details: HepG2 ETS cis-reporter transcription, actives raise or lower the signal
# Outline: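 Multiplexed reporter transcript profiling: HepG2, 24 h treatment, total RNA to cDNA, PCR, 6-FAM labelling, HpaI cut, capillary electrophoresis. Gain- or loss-of-signal fitted against DMSO.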
# [10] = target: Hepatocyte nuclear factor 3-beta (Homo sapiens) (UniProt Q9Y261); test: ATG_FoxA2_CIS: Attagene CIS-FACTORIAL HepG2 Assay for human Forkhead box A2 (FOXA2) (AID 2282942; active = hit-call score of the fitted dose curve at least 0.9, where 1 is the maximum; inactive = score below 0.9); details: HepG2 cis-reporter transcription factor activity, 24 h; actives raise or lower the signal
# Sequence of Hepatocyte nuclear factor 3-beta (Homo sapiens) (Q9Y261 whole entry, looked up): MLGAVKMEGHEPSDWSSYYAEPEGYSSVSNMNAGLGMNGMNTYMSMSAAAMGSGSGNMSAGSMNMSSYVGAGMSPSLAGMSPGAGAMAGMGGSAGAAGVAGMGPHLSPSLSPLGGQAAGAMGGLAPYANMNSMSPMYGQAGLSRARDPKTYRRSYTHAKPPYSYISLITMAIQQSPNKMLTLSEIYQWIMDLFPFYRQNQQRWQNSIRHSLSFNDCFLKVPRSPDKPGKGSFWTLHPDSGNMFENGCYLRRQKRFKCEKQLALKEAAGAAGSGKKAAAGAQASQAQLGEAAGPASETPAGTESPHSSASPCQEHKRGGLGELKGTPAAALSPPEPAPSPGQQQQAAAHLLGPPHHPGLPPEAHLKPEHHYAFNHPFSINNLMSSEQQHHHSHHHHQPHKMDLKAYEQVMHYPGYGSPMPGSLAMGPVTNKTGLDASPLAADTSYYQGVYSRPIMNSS
# Outline: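 HepG2 cells transiently transfected with multiple cis-regulated reporter transcription units, dosed for 24 h. Reporter mRNA measured by RT-PCR, 6-FAM labelling, HpaI digestion and capillary electrophoresis; bidirectional fitting against DMSO baseline.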
# [11] = ATG_FoxO_CIS: Attagene CIS-FACTORIAL HepG2 Assay for human Forkhead box O (FoxO) (AID 2282943; active = hit-call score of the fitted dose curve at least 0.9, where 1 is the maximum; inactive = score below 0.9); details: HepG2 Attagene cis-reporter, FoxO element, mRNA; actives raise or lower the signal
# Outline: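 Human hepatoma HepG2 cells carry transiently introduced reporter transcription units controlled by cis promoter elements. Chemical treatment lasted 24 h, and mRNA signal was compared with DMSO.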
# [12] = TOX21_p53_BLA_p2_viability: Viability Assessment in the Tox21 HCT-116 p53 Agonism Beta-lactamase Assay, Phase 2 (AID 2283591);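 also: compound exposure lasted 16 h at 37 °C; actives lower the ATP signal meaning cytotoxicity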
# Outline: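 Cytotoxicity readout: CellTiter-Glo ATP luminescence, 30 min at room temperature, after the beta-lactamase read. Cells were HCT116 exposed 16 h at 37C to compounds pin-transferred at 217-fold dilution from DMSO stocks.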
# [13] = target: Cellular tumor antigen p53 (Homo sapiens) (UniProt P04637); test: TOX21_p53_BLA_p2_ratio: Tox21 HCT-116 p53 Agonism Beta-lactamase Assay, Ratio, Phase 2 (AID 2283592)
# Sequence of Cellular tumor antigen p53 (Homo sapiens) (P04637 whole entry, looked up): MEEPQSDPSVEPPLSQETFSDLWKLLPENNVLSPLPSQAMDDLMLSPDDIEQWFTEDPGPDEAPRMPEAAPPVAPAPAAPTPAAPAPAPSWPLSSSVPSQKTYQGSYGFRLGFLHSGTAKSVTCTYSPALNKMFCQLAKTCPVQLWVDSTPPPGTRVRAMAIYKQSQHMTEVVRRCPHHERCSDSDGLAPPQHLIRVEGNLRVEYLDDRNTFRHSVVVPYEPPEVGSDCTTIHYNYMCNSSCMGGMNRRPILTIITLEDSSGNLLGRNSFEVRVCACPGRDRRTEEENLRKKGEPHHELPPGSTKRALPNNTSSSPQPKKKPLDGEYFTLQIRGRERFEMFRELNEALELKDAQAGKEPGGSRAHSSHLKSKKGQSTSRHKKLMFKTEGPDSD
# Outline: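 Plated HCT116 p53-bla cells (4000/well) received compound after 5 h, then 16 h at 37C/5% CO2. CCF4-AM added, 2 h RT. Ratio of 460 to 530 nm emission taken as the p53 reporter signal.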
# [14] = target: Cellular tumor antigen p53 (Homo sapiens) (UniProt P04637); test: TOX21_p53_BLA_p3_ratio: Tox21 HCT-116 p53 Agonism Beta-lactamase Assay, Ratio, Phase 3 (AID 2283596)
# Outline: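 Cells were seeded at 4000/well, rested 5 h at 37C, then dosed with DMSO compound solutions (217-fold dilution) for 16 h. CCF4-AM substrate was loaded for 2 h at room temperature, and the 460/530 nm emission ratio was fitted for gain of signal versus DMSO.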
# [15] = TOX21_p53_BLA_p4_viability: Viability Assessment in the Tox21 HCT-116 p53 Agonism Beta-lactamase Assay, Phase 4 (AID 2283597);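 also: hits lower the luminescence signal meaning cytotoxicity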
# Outline: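 Readout: ATP luminescence (CellTiter-Glo), measured 30 min after reagent addition at RT. The reagent followed a 2 h CCF4-AM incubation, and the cells had been exposed to compound for 16 h at 37C.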
# [16] = target: Cellular tumor antigen p53 (Homo sapiens) (UniProt P04637); test: TOX21_p53_BLA_p5_ratio: Tox21 HCT-116 p53 Agonism Beta-lactamase Assay, Ratio, Phase 5 (AID 2283599)
# Outline: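 Beta-lactamase reporter ratio (blue 460 nm over green 530 nm, 405 nm excitation) after 2 h CCF4-AM loading, in HCT-116 cells exposed 16 h at 37 C to compounds pinned at 217-fold dilution. Increases relative to DMSO baseline scored.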
# [17] = TOX21_p53_BLA_p5_viability: Viability Assessment in the Tox21 HCT-116 p53 Agonism Beta-lactamase Assay, Phase 5 (AID 2283600)
# Outline: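 Workflow: seed 4000 cells per well, wait 5 h, add compounds (DMSO, 217-fold dilution), incubate 16 h, load CCF4-AM 2 h, add CellTiter-Glo, read luminescence after 30 min.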
# [18] = target: Cellular tumor antigen p53 (Homo sapiens) (UniProt P04637); test: TOX21_p53_BLA_p4_ratio: Tox21 HCT-116 p53 Agonism Beta-lactamase Assay, Ratio, Phase 4 (AID 2283601)
# Outline: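 Signal is the blue/green (460nm/530nm) ratio of cleaved versus uncleaved CCF4-AM substrate, read after 2 h substrate loading. Cells were HCT116 carrying the p53-responsive beta-lactamase reporter, dosed 16 h at 37C, 5% CO2; CellTiter-Glo measured in parallel.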
# [19] = TOX21_p53_BLA_p3_viability: Viability Assessment in the Tox21 HCT-116 p53 Agonism Beta-lactamase Assay, Phase 3 (AID 2283593);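 also: cells exposed to compound for 16 h before reading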
# Outline: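 Cellular ATP was quantified by CellTiter-Glo luminescence, read after 30 min at room temperature. Beforehand, HCT116 cells (4000/well) received compound 5 h post-seeding, 217-fold diluted from DMSO, then incubated 16 h at 37C.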
# [20] = target: Estrogen receptor (Homo sapiens) (UniProt P03372); test: NVS_NR_hER: NovaScreen (NVS) Nuclear Receptor Binding Assay for human Estrogen Receptor (ER) (AID 2283348)
# Sequence of Estrogen receptor (Homo sapiens) (P03372 whole entry, looked up): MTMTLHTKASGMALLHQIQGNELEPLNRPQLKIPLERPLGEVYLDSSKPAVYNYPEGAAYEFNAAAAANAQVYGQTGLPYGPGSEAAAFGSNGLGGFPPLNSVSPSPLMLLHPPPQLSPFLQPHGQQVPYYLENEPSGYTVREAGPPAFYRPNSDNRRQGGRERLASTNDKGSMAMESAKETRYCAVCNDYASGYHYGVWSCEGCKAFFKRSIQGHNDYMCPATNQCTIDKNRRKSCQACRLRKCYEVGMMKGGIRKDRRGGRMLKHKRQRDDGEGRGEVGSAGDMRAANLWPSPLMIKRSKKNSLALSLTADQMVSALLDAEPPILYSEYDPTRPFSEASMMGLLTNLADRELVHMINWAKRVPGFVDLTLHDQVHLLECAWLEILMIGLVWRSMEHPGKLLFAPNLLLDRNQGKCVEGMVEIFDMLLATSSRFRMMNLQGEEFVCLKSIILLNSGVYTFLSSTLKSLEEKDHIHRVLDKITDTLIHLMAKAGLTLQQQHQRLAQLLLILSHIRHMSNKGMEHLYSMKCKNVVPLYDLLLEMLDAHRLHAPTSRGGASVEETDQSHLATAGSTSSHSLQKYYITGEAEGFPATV
# Outline: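 Cell-free MCF7-derived ER preparation, specific radioligand displaced by test compound, read by scintillation counting 18 h post-dosing. Duplicate single-point 25 uM screen, then concentration-response confirmation; DMSO baseline.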
smiles,measurement,setting,value
CCO[Si](CCCN)(OCC)OCC,outcome,[1],inactive
same,outcome,[2],inactive
same,outcome,[3],inactive
same,outcome,[4],inactive
same,outcome,[5],inactive
same,outcome,[6],inactive
same,outcome,[7],inactive
same,outcome,[8],inactive
same,outcome,[9],inactive
same,outcome,[10],inactive
same,outcome,[11],inactive
same,outcome,[12],inactive
same,outcome,[13],inactive
same,outcome,[14],inactive
same,outcome,[15],inactive
same,outcome,[16],inactive
same,outcome,[17],inactive
same,outcome,[18],inactive
CC(=O)Oc1ccccc1C(=O)Nc1ncc([N+](=O)[O-])s1,AC50,[12],10.7 µM (active)
same,outcome,[12],inactive
same,AC50,[13],2.61 µM (active) and 14.1 µM (active)
same,AC50,[19],4.46 µM (active) and 6.54 µM (active)
same,AC50,[14],1.19 µM (active) and 15.5 µM (active)
same,AC50,[15],12.7 µM (active)
same,outcome,[15],inactive
same,AC50,[17],10.7 µM (active)
same,outcome,[17],inactive
same,AC50,[18],5.33 µM (active)
same,outcome,[18],inactive
Oc1ccc2c(c1)Cc1ccccc1-2,AC50,[20],25 µM (active)
COC(=O)CCCC(=O)O,outcome,[20],inactive
same,outcome,[12],inactive
same,outcome,[13],inactive
same,outcome,[19],inactive
same,outcome,[14],inactive
same,outcome,[17],inactive
same,outcome,[18],inactive
CCN(CC)c1ccc(N=Nc2ccc(S(=O)(=O)N(C)C)cc2)c(S(=O)(=O)NCC[n+]2ccccc2)c1,outcome,[12],inactive
SC1CCCC1,outcome,[20],inactive
CC1=C(/C=C/C(C)=C/C=C/C(C)=C/C(=O)Nc2ccc(O)cc2)C(C)(C)CCC1,AC50,[12],44.5 µM (active)
same,outcome,[12],inactive
same,AC50,[19],62.5 µM (active)
same,outcome,[19],inactive
same,AC50,[14],74.6 µM (active)
same,outcome,[14],inactive
same,AC50,[15],53.7 µM (active) and 35 µM (active)
same,AC50,[16],73.6 µM (active) and 37.7 µM (active)
same,AC50,[17],43.7 µM (active) and 37.9 µM (active)
same,AC50,[18],72.5 µM (active) and 36.6 µM (active)
Cc1oc(C)c(C(=O)Nc2ccccc2)c1C,outcome,[20],inactive
same,outcome,[12],inactive
same,outcome,[13],inactive
same,outcome,[19],inactive
same,outcome,[14],inactive
same,outcome,[15],inactive
same,outcome,[16],inactive
same,outcome,[17],inactive
NO,outcome,[12],inactive
same,outcome,[13],inactive
C[C@@H]1[C@H](O)[C@@H](C)/C=C/C=C/C=C/C=C/C=C/C=C/C=C/[C@H](O[C@@H]2O[C@H](C)[C@@H](O)[C@H](N)[C@@H]2O)C[C@@H]2O[C@](O)(C[C@@H](O)C[C@@H](O)[C@H](O)CC[C@@H](O)C[C@@H](O)CC(=O)O[C@H]1C)C[C@H](O)[C@H]2C(=O)O,AC50,[12],72.4 µM (active)
same,outcome,[12],inactive
same,outcome,[13],inactive
same,outcome,[19],inactive
same,outcome,[14],inactive
same,outcome,[15],inactive
same,outcome,[16],inactive
same,outcome,[17],inactive
same,outcome,[18],inactive
CC(O)(c1ccc(Cl)cc1)c1ccc(Cl)cc1,outcome,[20],inactive
same,outcome,[12],inactive
same,outcome,[19],inactive
same,outcome,[14],inactive
same,outcome,[15],inactive
same,outcome,[16],inactive
same,outcome,[18],inactive
C=CCN1CCc2nc(N)sc2CC1,outcome,[12],inactive
same,outcome,[13],inactive
O=[Se](O)O,AC50,[12],7.1 µM (active)
same,outcome,[12],inactive
same,AC50,[13],1.79 µM (active)
same,outcome,[13],inactive
same,AC50,[19],13.3 µM (active)
same,outcome,[19],inactive
same,AC50,[14],0.548 µM (active)
same,outcome,[14],inactive
same,AC50,[15],26 µM (active)
same,outcome,[15],inactive
same,AC50,[16],2.46 µM (active)
same,outcome,[16],inactive
same,outcome,[17],inactive
same,AC50,[18],4.23 µM (active)
same,outcome,[18],inactive
CC(=O)O[C@]1(C(C)=O)CC[C@H]2[C@@H]3C=C(Cl)C4=CC(=O)CC[C@]4(C)[C@H]3CC[C@@]21C,outcome,[12],inactive
same,AC50,[13],43.1 µM (active)
same,outcome,[13],inactive
same,outcome,[19],inactive
same,AC50,[14],72.5 µM (active)
same,outcome,[14],inactive
same,AC50,[15],21.8 µM (active)
same,outcome,[15],inactive
same,outcome,[16],inactive
same,outcome,[17],inactive
same,AC50,[18],38 µM (active)
same,outcome,[18],inactive
